# The list shows a part of the results. Unmarked numbers belong to inactive results.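 Rule for the calls: active = mean activity change at or below -40% when tested at 20 µM; inactive = the rest.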
# Test: Rh110 fluorescence interference by putative Apaf-1 activators, confirmation, artefact control for Apaf-1 activator project, biochemical, 20 µM (AID 504616)
# Details: quenched caspase reaction, Ex480/Em540, at 20 µM
row,Compound,fluorescence interference (activity change) [%]
1,Cc1ccc(Nc2nc(CSc3nnc(-c4ccncc4)n3-c3ccccc3C)cs2)cc1,11.6
2,CN(C)S(=O)(=O)c1ccc(C(=O)NCCN=C2NS(=O)(=O)c3ccccc32)cc1,8.9
3,N#CC1(C#N)C(C(=O)C23CC4CC(CC(C4)C2)C3)C12CCOCC2 (stereo unspecified),-0.76
4,O=c1[nH]cnc2c1c(-c1ccccc1)cn2-c1ccc(F)cc1,13.3
5,CCOCCc1c(O)nc(SCC(=O)NCc2ccco2)[nH]c1=O,-8.32
6,COc1ccc(S(=O)(=O)N2CCCCC2)cc1NC(=O)c1cc([N+](=O)[O-])ccc1N1CCOCC1,4.4
7,CCCC(=O)Nc1nc2ccc(NC(=O)c3c(F)c(F)c(OC)c(F)c3F)cc2s1,7.74
8,COC(CNC(=O)Cn1ncc2ccsc2c1=O)OC,-3.81
9,CC(C)N1CCC(NC(=O)Nc2ccccc2)CC1,-6.69
10,O=[N+]([O-])c1ccc2nc(-c3ccccn3)[nH]c2c1,5.13
11,CCOc1ccc(N=C2NC(=O)S/C2=C\c2ccc(O)cc2)cc1,-1.26
12,C=CCNC(=O)c1ccc(C)c(Br)c1,10.4
13,O=C(CN1C(=O)C2C3C=CC(C3)C2C1=O)NCCc1ccccc1Cl (stereo unspecified),-3.43
14,Cc1ccc(S(=O)(=O)N2CCOCC2)cc1C(=O)NC(=S)N(Cc1ccccc1)C(C)C,3.5
15,COc1ccc2c(c1)CCNC2Cc1ccc(OC)c(O)c1 (stereo unspecified),-0.08
16,Cc1ccc(S(=O)(=O)c2c(N)n(C)c3nc4ccccc4nc23)cc1,-4.76

# — PubChem BioAssay AID504616 (Sanford-Burnham Center for Chemical Genomics, 2011)
